High-throughput results deposited in PubChem by several laboratories.
Arbovirus inh – blocks arbovirus infection; arbovirus infection cell-based antiviral screen; inhibition, % at 10 µM; hit rate 0.37% among 200,000; AID 1251; in the data active = inhibition above about 30%
Efa HMGR inh – blocks class II HMG-CoA reductase of Enterococcus faecalis; purified E. faecalis HMGR, NADPH absorbance 340 nm kinetic; inhibition, % at 10 µM; hit rate 0.41% among 190,000; AID 1066;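 active = inhibition above a set limit, the median over all tested compounds plus 3 SD, cut at about 9.5% in these data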;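 also: enzyme runs in reverse so mevalonate oxidation gives rising NADPH absorbance; 0% = complete reaction with DMSO and 100% = background rate lacking mevalonate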
Wee1 stabilizer – blocks degradation of human Wee1 kinase | AID 1321 | HeLa Luc-Wee1K328M stability, luciferase luminescence; 100% = proteasome inhibitor MG132 effect | P30291 | reporter increase, % at 5 µM | hit rate 1.2% among 220,000;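 active = activation above the mean of all tested compounds plus 3 SD, set per screening run, cut at about 8.8% in these data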;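 also: cells exposed to compound for 20 h before luminescence read; 0% = DMSO alone and 100% = MG132 at 30 µM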
Hsp70 act – Hsp70 transcriptional activation, primary screen | HeLa Hsp70 promoter luciferase reporter, luminescence; scaled: vehicle 0, proteasome-inhibitor control 100% | activation, % at 10 µM | hit rate 0.04% among 200,000 | AID 1203;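 active = activation above the mean across all tested compounds plus 3 SD, cutoff set per campaign, cut at about 5.5% in these data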;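 also: 100% = MG132 at 30 µM as the positive control and 0% = DMSO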
PKD1 kinase inh – inhibitors of human PKD1 kinase; Q15139; PKD1 kinase fluorescence polarization assay; inhibition, % (concentration not given with the values); hit rate 0.056% among 200,000; in the data active = inhibition above about 50%
The depositor's hits bear a star; x = no result given. Rows were chosen to be rich in hits. Some 2% of all compounds tested hit in one or more screens of this group.

SMILES	Arbovirus inh	Efa HMGR inh	Wee1 stabilizer	Hsp70 act	PKD1 kinase inh
Cc1coc(=N)n1CC(=O)c1ccc(Cl)cc1	1.7	-5.1	0.2	-0.4	3.5
Cc1ccccc1NC(=S)NCc1ccc2c(c1)cc(C)n2C	1.9	15.3*	0.9	0.1	-5.3
O=c1[nH]c(CSc2nc3ccccc3s2)nc2ccccc12	x	x	9.0*	x	x
NC(=O)C(CC(=O)O)NC(=O)[C@@H]1CCOc2c(I)cc([N+](=O)[O-])cc2C(=O)N[C@@H](CCC(=O)O)C(=O)N[C@@H](CO)C(=O)N1 (some centres not stated)	-3.0	-4.2	8.8*	-0.3	-3.8
O=C(N/N=C/c1cccc([N+](=O)[O-])c1)c1cccc(Br)c1	-0.6	-5.4	9.4*	-0.2	5.5
Cc1ccc(Sc2ncnc3onc(C)c23)c(C)c1	-7.2	-5.1	9.1*	-0.3	2.1
CCC(C)NS(=O)(=O)c1ccc(S(=O)(=O)N(CCc2ccc(OC)c(OC)c2)Cc2cccs2)cc1 (configuration not stated)	-1.2	-5.7	1.9	-0.4	4.7
CCSc1nnc(NC(=O)CN2C(=O)C3CC=CCC3C2=O)s1 (configuration not stated)	5.1	14.1*	0.1	-0.1	-5.3
CCOC(=O)c1c(-c2ccccc2)csc1NC(=S)N(CC)CC	37.3*	-17.6	3.0	-0.5	-0.4
CC(C)(C)C1=C(C#N)C(c2ccc3c(c2)OCO3)C(C#N)=C(N)O1 (configuration not stated)	-4.9	11.4*	-2.2	-0.4	-1.9
O=Cc1cn(-c2ccccc2)nc1-c1cc2cc(O)ccc2oc1=O	33.2*	-1.5	0.5	-0.2	1.5
CCCOc1ccc(S(=O)(=O)NCc2ccc(OC)cc2)cc1	8.3	-1.8	21.9*	-0.3	-8.1
Cc1nnc(SCc2ccccc2)n(N)c1=O	-11.3	-3.2	-3.1	-0.5	0.7
C/C(=N\NC(=O)c1ccccc1C)c1ccc(NC(=O)c2cccs2)cc1	81.6*	-1.9	-2.7	0.0	2.2
CC(C)C(C(=O)O)N1C(=O)/C(=C/C=C/c2ccco2)SC1=S (configuration not stated)	-4.9	11.2*	-1.6	-0.5	5.4
COCCCN1C(=O)C(=O)/C(=C(/O)c2ccc(OC)cc2)C1c1ccc(O)c(OC)c1 (configuration not stated)	12.1	11.9*	1.5	-0.3	3.4
CCCCCC[n+]1c(-c2ccccc2)csc1Nc1ccccc1	-0.9	-2.0	3.6	-0.3	-9.7
COc1ccc(-c2cc(N)n(S(=O)(=O)c3c(F)c(F)c(F)c(F)c3F)n2)cc1OC	-35.8	1.0	-2.9	20.1*	2.9
Cc1ccc(Cl)cc1NC(=O)COC(=O)C1CCCC1	7.1	2.6	2.2	-0.2	-11.5
COc1ccc(-c2csc(Nc3ccccc3)[n+]2CC(O)c2ccc([N+](=O)[O-])cc2)cc1 (configuration not stated)	x	x	9.3*	x	x
Cc1cccc(NC(=O)COc2ccc(Br)cc2/C=N/O)c1	4.5	-0.9	9.4*	0.1	-5.7
Cn1c(SCC(=O)N2CCCC2=O)nnc1-c1ccccc1F	5.8	18.9*	6.5	-0.2	-3.0
Cc1ccccc1NC(=O)c1snc2c(=O)[nH]cnc12	7.1	-1.8	-1.1	0.1	-3.5
N#Cc1ccc(S(=O)(=O)N2CCc3[nH]c4ccc(F)cc4c3C2)cc1	x	x	-3.5	x	x
Nc1nc(-c2ccccc2)c(-c2ccccc2)s1	0.0	0.0	0.8	-0.3	1.8
SMILES	Arbovirus inh	Efa HMGR inh	Wee1 stabilizer	Hsp70 act	PKD1 kinase inh
CCOC(=O)c1ccc(NS(=O)(=O)c2cnc[nH]2)cc1	0.0	-1.9	11.3*	-0.3	-6.5
Cc1nn(-c2cccc(Cl)c2)c2nc(C(F)(F)F)[nH]c(=O)c12	29.6	-13.3	-0.2	-0.3	-5.0
CCOc1ccc(N2C(=O)CC(N3CCN(c4ccccc4F)CC3)C2=O)cc1 (configuration not stated)	3.4	3.5	14.0*	-0.2	-0.5
CC(C)CN(Cc1cc(=O)oc2cc(-c3ccccc3)c(O)cc12)CC(C)C	x	x	9.3*	x	x
COc1ccc(Cc2nc(-c3cccs3)no2)cc1	0.9	-7.6	8.9*	-0.3	8.9
Cc1ccc(C)c(NC(=O)COC(=O)CC2c3ccccc3CCN2S(=O)(=O)c2ccc(F)cc2)c1 (configuration not stated)	-2.5	-8.2	-1.1	-0.3	0.8
NS(=O)(=O)c1ccc(NC(=O)Cc2c(F)cccc2Cl)cc1	-2.3	-6.6	-2.8	0.3	-6.6
COc1ccc(CNC(=O)C/C(C)=N/NC(=O)C23CC4CC(CC(C4)C2)C3)cc1	0.7	-1.4	-2.4	-0.3	-1.7
CCC1=NN2C(=N)/C(=C\c3cccn3-c3ccc(OC)cc3)C(=O)N=C2S1	29.7	-1.9	-3.2	-0.3	-0.6
Cc1ccc(O)c(CP(=O)(c2ccccc2)c2ccccc2)c1	2.8	-11.8	9.4*	-0.1	-3.9
CN(CC(=O)NCCc1ccccc1)S(=O)(=O)c1ccccc1	-1.2	13.7*	0.5	0.2	-4.7
COCc1cc(C)n(CC(=O)Nc2ccccc2OC)c(=O)c1C#N	7.8	-5.1	-2.0	-0.4	8.1
CC(C)(C)c1ccc(COC(=O)Nc2ccc(F)cc2)cc1	-1.6	-5.9	-0.2	0.0	3.5
CCOc1ccc(-c2cc3nc(C4CCN(C(=O)OC(C)(C)C)CC4)c(C(=O)O)cn3n2)cc1	49.5*	-1.3	-1.4	0.1	-6.0
O=C1OCc2cc(NC(=O)C3CCCO3)ccc21 (configuration not stated)	-1.7	2.0	0.1	-0.3	-6.6
CCc1ccc(NC(=O)CC2C(=O)Nc3c2c(=O)n(C)c(=O)n3C)cc1 (configuration not stated)	-1.7	12.0*	0.3	-0.1	1.6
Clc1ccc(Cn2ncc3c(N4CCCCC4)ncnc32)cc1	-7.9	-1.1	0.1	0.1	-0.5
O=C(NC1CC1)c1sc2cc([N+](=O)[O-])ccc2c1Cl	-1.3	-0.8	1.2	-0.2	-1.3
COCCNC(=O)NC(=O)CN1CCCc2ccccc21	21.4	-6.0	0.2	-0.1	2.8
CCn1c(COc2ccccc2C)nnc1SCC(=O)CC(=O)Nc1ccccc1	-9.3	-3.3	11.9*	0.1	-2.9
CC(=O)N1CCc2cc(S(=O)(=O)CCC(=O)NCc3ccco3)ccc21	4.9	2.8	-1.0	-0.2	-2.1
Cc1nnc2sc(SCc3cccc(Cl)c3)nn2c1=O	30.5*	-2.3	1.7	-0.1	-3.3
CC(=O)c1cccc(NC2c3ccccc3C(=O)N2Cc2ccc3c(c2)OCO3)c1 (configuration not stated)	-1.1	-3.1	9.1*	-0.3	4.4
O=C(N/N=C/c1ccc(Br)s1)c1ccccc1[N+](=O)[O-]	-15.8	x	-2.4	-0.2	7.5
O=c1cc(NCCc2ccccc2)c2ccccc2o1	15.8	-2.6	9.0*	-0.2	1.3
O=C(Nc1ccc(Cl)cc1)N1CCc2ccccc2C1	1.6	-0.8	9.7*	0.7	-0.8
CCOC(=O)N1CCN(C(=O)c2cn(CC)c3ccc(S(=O)(=O)N4CCCCC4)cc3c2=O)CC1	15.6	-1.3	6.5	0.1	4.1
O=C(COC(=O)c1cc(S(=O)(=O)N2CCCCC2)ccc1N1CCOCC1)NC1CCS(=O)(=O)C1 (configuration not stated)	6.7	13.7*	6.8	-0.2	-1.7
O=C(Cn1ncc(Cl)c(Cl)c1=O)c1ccc(Cl)cc1	-35.5	-1.2	3.1	0.2	-11.2
COc1ccc(N2CCN(C(=O)CN(C3CCCCC3)S(C)(=O)=O)CC2)cc1	7.7	3.7	9.1*	0.5	-1.7
